The values that follow come from PubChem BioAssay (NCI).

Test in all cases: NCI-60 one-dose screen, 48 h (100 = growth as untreated, 0 = no growth, -100 = all killed)
What all share (conditions): 10 µM unless noted

The test system of assay [1] is HCT-15 colon.
Assay [2] deals with HT29 colon.
Assay [3] has as its system SNB-75 CNS.
Assay [4] has as its system SNB-19 CNS.
The subject of assay [5] is PC-3 prostate.
Assay [6] relates to SK-MEL-5 melanoma.
Assay [7] concerns UACC-62 melanoma.
The test system of assay [8] is LOX IMVI melanoma.
Assay [9] concerns SK-MEL-28 melanoma.
For assay [10], the system named is SK-MEL-2 melanoma.
For assay [11], the system named is SN12C renal.
In assay [12] the test system is UO-31 renal.
Assay [13] concerns TK-10 renal.
Assay [14] relates to ACHN renal.
In assay [15] the test system is CAKI-1 renal.
Assay [16] has as its system A498 renal.
In assay [17] the test system is CCRF-CEM leukemia.
Assay [18] concerns MOLT-4 leukemia.

Compounds without any hit were thinned out: in the full panel of roughly 83,000, 20% have a hit.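 Step 1: grow cells in 96-well plates. Step 2: add test compound at a single concentration. Step 3: incubate 48 h. Step 4: record percent growth.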 Unmarked numbers belong to inactive results. Activity calls are given as the source filed them. The calls were made as follows: active = growth percent below 10; inactive = the rest.

Turning to `CCOC(=O)N1CCN(c2nc(Nc3cc(C)[nH]n3)c3ccccc3n2)CC1`, the growth in assay [1] is 40.4%; in assay [2], 22.6%; in [3], -21.2% (active); in [4], 89.2%; in assay [5], 57.2%; in assay [6], 57.9%. The growth in assay [7] is 66.8%; in assay [8], 24%; in assay [9], 59.6%; in [10], 52.4%; in assay [11], 45.8%; in assay [12] it was 47.4%. The growth in assay [13] was 40.9%; in [14], 50.7%; in assay [15], 20.8%; in assay [16], -21.8% (active); in [17] it was 40.1%; in assay [18] it was 69.1%.

In the case of `CC1(C)OCC2OC3(C(=O)O)OC(C)(C)OC3C2O1` (configuration not stated), the growth was 99.6% in assay [1]; 108% in [2]; 89.2% in assay [3]; 100% in assay [4]; 106% in assay [5]; 105% in [6]. Also, the growth in [7] is 111%; in [8], 84.5%; in assay [9], 124%; in assay [10], 105%; in assay [11] it was 106%; in [12], 94.2%. In addition, the growth in assay [13] was 102%; in assay [14], 103%; in [15] it was 103%; in [16], 93.6%; in assay [17] it was 108%; in assay [18], 97.9%.

With `O=C1/C(=C/c2ccc(Cl)cc2Cl)CN(S(=O)(=O)c2ccccc2)C/C1=C\c1ccc(Cl)cc1Cl`, the growth is -14.7% (active) in [1]; -27.5% (active) in [2]; 27.8% in assay [3]; 39.1% in [4]; 6.14% (active) in [5]; 47.5% in assay [6]. The growth in assay [7] is 2.57% (active); in assay [8], -58.7% (active); in assay [9] it was 34.4%; in assay [11] it was -47.5% (active); in assay [12], -61.4% (active); in [13], -22.2% (active). Besides, the growth in assay [14] is 2.01% (active); in assay [15], -66.1% (active); in [16], 76.4%; in assay [17], -13.2% (active); in assay [18], 3.37% (active).

`Cl/C(=N\Nc1ccccc1)c1ccccc1`: the growth in assay [1] is 93.4%; in assay [2] it was 103%; in assay [3], 67.4%; in assay [4], 100%; in [5], 78%; in [6], 93.8%. The growth is 78.2% in [7]; 97% in assay [8]; 101% in assay [9]; 96.6% in assay [10]; 93.2% in assay [11]; 72.8% in [12]. Also, the growth in assay [13] is 96.8%; in assay [14] it was 92.5%; in assay [15], 67.3%; in [17], 89.4%; in [18] it was 80.1%.

As to `C#Cc1nc2ccccc2c(=O)[nH]1`, the growth in assay [1] is -47% (active); in assay [2] it was -55.2% (active); in [3], -56.1% (active); in assay [4] it was 69.2%; in [5] it was -38.2% (active); in [6], -34.6% (active). Further, the growth in assay [7] is -77.2% (active); in assay [8] it was -69.4% (active); in assay [9], -64.8% (active); in assay [10], -21.9% (active); in [11], -41.3% (active); in assay [12], -72% (active). Moreover, the growth in [13] was -42.3% (active); in [14] it was -69.2% (active); in assay [15] it was -86.4% (active); in assay [16], -61.5% (active); in assay [17], -17% (active); in assay [18], -21.4% (active).

For `Cc1ccc(Nc2c(C(N)=O)cnc3ccc(-c4csc(N)n4)cc23)cc1`, the growth in [1] was 98.7%; in assay [2], 103%; in [3], 96.9%; in assay [4], 102%; in assay [5] it was 97.6%; in assay [6], 96.7%. Further, the growth in [7] was 102%; in assay [8], 96.2%; in assay [9] it was 101%; in assay [10], 110%; in assay [11] it was 108%; in assay [12] it was 88.7%. For the same compound, the growth in [13] was 96.2%; in assay [14] it was 84.7%; in [16], 73.3%; in [17], 104%; in assay [18] it was 95.3%.

Regarding `O=C(O)C(O)C(O)C(=O)O.[NH-]C1CCCCC1[NH-].[Pt+2]` (configuration not stated), the growth is 103% in assay [1]; 111% in assay [2]; 80.8% in assay [3]; 101% in assay [4]; 106% in [5]; 103% in assay [6]. Further, the growth was 100% in assay [7]; 112% in [8]; 95.1% in assay [9]; 109% in [10]; 106% in [11]; 97.9% in assay [12]. Also, the growth in assay [13] was 113%; in [14], 101%; in assay [16] it was 125%; in [17], 112%; in [18], 105%.

In the case of `O=C1Nc2ccccc2C12CC(c1ccc(Cl)cc1)=NN2` (configuration not stated), the growth in assay [1] is 97.7%; in assay [2] it was 97.1%; in assay [3], 76%; in [4], 90.9%; in assay [5] it was 78.2%; in assay [6] it was 92.4%. In addition, the growth in assay [7] was 95%; in assay [8], 99.5%; in assay [9] it was 97.7%; in assay [11], 88.8%; in assay [12], 69.2%; in [13] it was 115%. The growth in assay [14] was 91%; in [15] it was 74.6%; in [16] it was 99.6%; in [17] it was 88.3%; in assay [18] it was 83.8%.

For `Cc1ccc(NC(=O)c2sc3nc4c(cc3c2N)C(=O)CCC4)cc1C`, the growth is 30.6% in [1]; 9.71% (active) in assay [2]; -10.3% (active) in assay [3]; 69.3% in [4]; 22.4% in assay [5]; 26.9% in [6]. Besides, the growth is 39.6% in assay [7]; 39.2% in [8]; 37.3% in assay [9]; 37% in [10]; 52.9% in [11]; 56.6% in assay [12]. For the same compound, the growth in assay [13] is 59.9%; in assay [14], 52.2%; in assay [15], 35.7%; in assay [16] it was -2.89% (active); in assay [17] it was 13.6%; in assay [18] it was 27.6%.
